Test results published in PubChem BioAssay AID652016 (National Center for Advancing Translational Sciences (NCATS), 2013).
Records with an inconclusive call do not appear. A call without a number means that no potency is given here. Active and inactive are the calls of the source. The call rests on the fitted dose curve; in most records, active means well fitted inhibition curve with a large enough effect; inconclusive means small, poorly fitted or top-dose-only effect; inactive means flat fitted curve, though single readings scatter.
Potency means the concentration at half of the fitted maximal effect.

What follows are molecules tested against Luciferin 4-monooxygenase (Photinus pyralis) (UniProt P08659) (assay: qHTS Assay for Inhibitors of Firefly Luciferase from the GSK Published Protein Kinase Inhibitor Set). Details: purified firefly luciferase, luminescence inhibition; series mostly up to 57.5 µM.
Sequence of Luciferin 4-monooxygenase (Photinus pyralis) (P08659 whole entry, looked up): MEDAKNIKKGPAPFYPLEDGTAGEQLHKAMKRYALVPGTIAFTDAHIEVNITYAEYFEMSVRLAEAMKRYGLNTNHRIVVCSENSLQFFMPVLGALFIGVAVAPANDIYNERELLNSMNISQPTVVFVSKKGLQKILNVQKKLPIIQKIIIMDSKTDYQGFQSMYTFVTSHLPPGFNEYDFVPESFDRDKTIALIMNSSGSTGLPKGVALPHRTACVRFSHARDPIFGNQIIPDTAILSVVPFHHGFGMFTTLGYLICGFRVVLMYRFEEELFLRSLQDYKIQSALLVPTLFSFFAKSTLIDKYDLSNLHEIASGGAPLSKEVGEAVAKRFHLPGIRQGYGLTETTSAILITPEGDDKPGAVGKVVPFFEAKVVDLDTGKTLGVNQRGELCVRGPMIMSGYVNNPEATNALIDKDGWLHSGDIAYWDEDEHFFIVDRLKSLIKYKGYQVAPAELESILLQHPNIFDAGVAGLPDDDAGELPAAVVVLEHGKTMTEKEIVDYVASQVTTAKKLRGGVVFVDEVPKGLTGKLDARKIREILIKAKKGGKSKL
Outline: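 Enzyme-level luminescence assay: compounds titrated (about 60uM down to 300pM) into substrate buffer (10uM ATP, 10uM D-luciferin, pH 7.5 Tris acetate with Mg, Tween-20, BSA), then 10nM firefly luciferase added; read after ~5 min.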
In the case of `COc1cc(Nc2ncc3c(C)nc(-c4cccc(C(F)(F)F)c4)n3n2)cc(OC)c1OC`, the Potency is reported as “inactive”. With `COc1cc(N2CCN(C(C)C)CC2)ccc1Nc1nc(Nc2ccc(F)cc2C(=O)NCC(O)CO)c2cc[nH]c2n1` (stereo not drawn) the Potency was “inactive”. `NC(=O)c1sc(-n2cnc3ccccc32)cc1OCc1ccccc1Br` was tested, and the Potency was “inactive”. In the case of `COc1ccc(-c2cc3c(N)ncnc3o2)cc1`, the Potency is reported as 6.51 µM (active). For `Nc1nonc1-c1nc2cnccc2n1C1CCCCC1`, the Potency was “inactive”. With `CCOc1ccc2c(-c3ccnc(Nc4cccc(C(F)(F)F)c4)n3)cnn2n1` the Potency was “inactive”. In the case of `CN(C)CCOc1ccc(-c2cc(-c3ccc4c(c3)CCC4=NO)c(-c3ccncc3)o2)cc1`, the Potency is reported as “inactive”. For `Oc1[nH]c2ccccc2c1C=Nc1ccc(-n2cncn2)cc1`, the Potency was 18.3 µM (active). With `COC(=O)Nc1nc2ccc(S(=O)(=O)c3ccc(NC(=O)Nc4cc(C(F)(F)F)ccc4F)cc3)cc2[nH]1` the Potency was “inactive”. In the case of `CNC(=O)c1cncc(C=Cc2ccccc2C)c1`, the Potency is reported as “inactive”. In the case of `CC(=O)NCc1cccc(C#Cc2cncnc2Nc2ccc(OCc3cccc(F)c3)c(Cl)c2)c1`, the Potency is reported as “inactive”. For `COc1cc2c(cc1Nc1nc(Nc3cccc(F)c3C(N)=O)c3cc[nH]c3n1)N(C(=O)CN1CCN(C(C)C)CC1)CC2`, the Potency was “inactive”. For `Nc1nc(-c2cccc(Cl)c2)c(-c2ccc3ncccc3n2)s1`, the Potency was “inactive”. For `CCn1c(-c2nonc2N)nc2c(C#CC(C)(C)O)ncc(OCC3CCCN3)c21` (stereo not drawn), the Potency was “inactive”. In the case of `Nc1nccc(-c2c(-c3ccc(F)cc3)nn3cc(C(F)(F)F)ccc23)n1`, the Potency is reported as “inactive”. `O=C(Nc1n[nH]c2cc(-c3ccccc3)ccc12)C1CC1` was tested, and the Potency was 18.3 µM (active). In the case of `COc1cc(Nc2ncc3c(C)nc(-c4cccc(Oc5ccccc5)c4)n3n2)cc(OC)c1OC`, the Potency is reported as “inactive”. `CCN(CC)S(=O)(=O)c1ccc(OC)c(Nc2ncc(-c3ccccc3)o2)c1` was tested, and the Potency was “inactive”. For `CCn1c(-c2nonc2N)nc2c(C#CCN)ncc(OCCCN)c21`, the Potency was “inactive”. In the case of `COC(=O)Nc1nc2ccc(Oc3ccc(NC(=O)Nc4ccccc4)cc3)cc2[nH]1`, the Potency is reported as 14.6 µM (active). For `COc1cccc(C=NNc2ncnc3c2cnn3-c2cccc(OC)c2)c1`, the Potency was “inactive”. In the case of `Clc1ccc(CNc2nccc(-c3cnn4ncccc34)n2)cc1`, the Potency is reported as “inactive”. `NS(=O)(=O)c1cccc(-c2cc3ccncc3cc2OCc2ccccc2)c1` was tested, and the Potency was “inactive”. `O=C(O)c1ccc(Oc2nccc(-c3c(-c4ccc(F)cc4)ncn3C3CCNCC3)n2)cc1` was tested, and the Potency was “inactive”. `Oc1cccc(-c2nc(-c3ccccc3)[nH]c2-c2ccncc2)c1` was tested, and the Potency was “inactive”. For `Nc1nccc(-c2c(-c3ccc(F)cc3)ncn2C2CCNCC2)n1`, the Potency was “inactive”. In the case of `CC(C)c1ccc2c(N=Nc3ccc(S(N)(=O)=O)cc3)c(O)[nH]c2c1`, the Potency is reported as “inactive”. With `NC(=O)c1cccc(Nc2nccc(Nc3cccc(F)c3)n2)c1` the Potency was 0.73 µM (active). `COc1cc2ncn(-c3cc(OC(C)c4ccccc4Cl)c(C(N)=O)s3)c2cc1OC` (stereo not drawn) was tested, and the Potency was “inactive”. With `CN1CCN(Cc2ccc(-c3cc4ncnc(Nc5ccc(OCc6cccc(F)c6)c(Cl)c5)c4s3)o2)CC1` the Potency was “inactive”. For `CCn1c(-c2nonc2N)nc2cncc(C(=O)N3CCNCC3)c21`, the Potency was “inactive”. `CNC(=O)c1cncc(C=Cc2ccccc2Cl)c1` was tested, and the Potency was 9.19 µM (active). In the case of `Cn1c(-c2nonc2N)nc2cnccc21`, the Potency is reported as “inactive”.
